The target of assay [1] is Leukocyte tyrosine kinase receptor (Homo sapiens) (UniProt P29376). Particulars: at 1 µM.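 Also: each value is the mean inhibition of LTK.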
Assay [2] deals with Tyrosine-protein kinase Lyn (Homo sapiens) (UniProt P07948). The conditions noted are these: at 0.1 µM.
The target is the same in assay [3]. Particulars: at 1 µM.
Assay [4] has the same target. Particulars: at 0.1 µM. This is another data set of the same source.
Assay [5] shares this target. The conditions noted are these: at 1 µM. The source holds these as a separate data set.
Assay [6] addresses T1, Tyrosine-protein kinase Mer (Homo sapiens) (UniProt Q12866).
T1 sequence (whole entry): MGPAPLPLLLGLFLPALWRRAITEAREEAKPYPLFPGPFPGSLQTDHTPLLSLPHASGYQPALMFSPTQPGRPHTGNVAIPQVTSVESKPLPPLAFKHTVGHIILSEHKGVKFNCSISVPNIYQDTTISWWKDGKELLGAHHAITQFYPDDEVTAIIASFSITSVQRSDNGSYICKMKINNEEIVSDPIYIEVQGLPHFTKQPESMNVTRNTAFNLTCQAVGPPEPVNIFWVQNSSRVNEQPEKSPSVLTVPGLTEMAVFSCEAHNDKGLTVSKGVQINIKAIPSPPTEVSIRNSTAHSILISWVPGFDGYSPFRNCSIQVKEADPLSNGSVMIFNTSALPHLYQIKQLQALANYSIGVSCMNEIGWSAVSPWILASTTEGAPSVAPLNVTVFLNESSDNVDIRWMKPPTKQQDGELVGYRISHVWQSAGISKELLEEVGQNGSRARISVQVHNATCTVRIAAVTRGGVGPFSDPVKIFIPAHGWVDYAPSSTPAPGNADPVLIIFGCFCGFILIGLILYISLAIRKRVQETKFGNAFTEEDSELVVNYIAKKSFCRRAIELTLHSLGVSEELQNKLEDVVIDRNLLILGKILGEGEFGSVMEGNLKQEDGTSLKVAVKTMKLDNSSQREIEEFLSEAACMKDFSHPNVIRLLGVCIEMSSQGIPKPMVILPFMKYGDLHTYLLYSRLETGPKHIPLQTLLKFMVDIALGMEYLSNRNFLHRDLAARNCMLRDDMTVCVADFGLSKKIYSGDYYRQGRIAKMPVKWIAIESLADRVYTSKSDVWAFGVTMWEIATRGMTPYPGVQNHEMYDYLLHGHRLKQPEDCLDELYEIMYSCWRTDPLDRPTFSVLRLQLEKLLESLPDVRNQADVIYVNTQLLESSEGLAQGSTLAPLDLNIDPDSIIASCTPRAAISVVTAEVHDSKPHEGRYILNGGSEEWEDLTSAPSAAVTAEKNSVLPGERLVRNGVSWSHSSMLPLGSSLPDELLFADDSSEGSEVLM
The conditions noted are these: at 0.1 µM.

Assay [7] addresses T1, Tyrosine-protein kinase Mer (Homo sapiens). Particulars: at 1 µM.
Assay [8] has as its target Hepatocyte growth factor receptor (Homo sapiens) (UniProt P08581). Particulars: at 0.1 µM.
Assay [9] shares this target. The conditions noted are these: at 1 µM.
Assay [10] concerns the target T2, Muscle, skeletal receptor tyrosine-protein kinase (Homo sapiens) (UniProt O15146).
T2 sequence (whole entry): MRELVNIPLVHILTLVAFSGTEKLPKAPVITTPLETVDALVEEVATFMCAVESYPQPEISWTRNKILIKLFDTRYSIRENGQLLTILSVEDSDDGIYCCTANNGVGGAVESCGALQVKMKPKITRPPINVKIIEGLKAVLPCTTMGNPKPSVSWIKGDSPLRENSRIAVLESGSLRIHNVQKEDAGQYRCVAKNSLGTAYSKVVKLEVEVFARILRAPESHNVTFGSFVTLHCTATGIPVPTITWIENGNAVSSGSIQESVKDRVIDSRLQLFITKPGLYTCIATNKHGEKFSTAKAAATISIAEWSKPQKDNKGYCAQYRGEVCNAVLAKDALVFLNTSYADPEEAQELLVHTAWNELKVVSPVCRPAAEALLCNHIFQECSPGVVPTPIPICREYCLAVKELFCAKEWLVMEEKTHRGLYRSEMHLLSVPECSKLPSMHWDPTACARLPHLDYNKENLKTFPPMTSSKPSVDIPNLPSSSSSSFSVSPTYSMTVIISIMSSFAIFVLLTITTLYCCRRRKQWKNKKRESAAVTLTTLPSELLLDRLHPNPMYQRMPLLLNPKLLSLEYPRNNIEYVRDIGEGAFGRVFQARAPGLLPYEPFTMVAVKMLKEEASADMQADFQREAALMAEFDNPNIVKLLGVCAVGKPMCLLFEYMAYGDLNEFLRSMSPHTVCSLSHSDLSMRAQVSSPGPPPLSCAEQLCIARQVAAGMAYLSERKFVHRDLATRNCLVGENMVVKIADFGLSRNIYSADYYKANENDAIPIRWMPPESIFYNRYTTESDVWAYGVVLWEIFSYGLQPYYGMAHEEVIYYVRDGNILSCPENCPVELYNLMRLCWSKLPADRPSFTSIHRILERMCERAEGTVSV
The conditions noted are these: at 0.1 µM.

For assay [11], the target named is T2, Muscle, skeletal receptor tyrosine-protein kinase (Homo sapiens). Particulars: at 1 µM.
Assay [12] has as its target Platelet-derived growth factor receptor alpha (Homo sapiens) (UniProt P16234). Particulars: at 0.1 µM.
Assay [13] has the same target. Particulars: at 1 µM.
Assay [14] deals with Platelet-derived growth factor receptor alpha (Homo sapiens), P16234 [D842V]. Particulars: at 0.1 µM.
Assay [15] has the same test system. The conditions noted are these: at 1 µM.
Assay [16] concerns Platelet-derived growth factor receptor alpha (Homo sapiens), P16234 [T674I]. The conditions noted are these: at 0.1 µM.
Assay [17] has the same test system. Particulars: at 1 µM.
Assay [18] has as its system Platelet-derived growth factor receptor alpha (Homo sapiens), P16234 [V561D]. The conditions noted are these: at 0.1 µM.
The test system is the same in assay [19]. Particulars: at 1 µM.
For assay [20], the target named is Platelet-derived growth factor receptor beta (Homo sapiens) (UniProt P09619). The conditions noted are these: at 0.1 µM.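 Also: reported value is the mean percent inhibition of the kinase.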

The values that follow come from ChEMBL document CHEMBL1961873, “Compounds: GSK PKIS; Assays: Nanosyn kinase panel” (2012).

As usually defined, the inhibition is the change of the read-out against control, counted positive when it falls.

Sequence of Platelet-derived growth factor receptor alpha (Homo sapiens) (P16234 whole entry): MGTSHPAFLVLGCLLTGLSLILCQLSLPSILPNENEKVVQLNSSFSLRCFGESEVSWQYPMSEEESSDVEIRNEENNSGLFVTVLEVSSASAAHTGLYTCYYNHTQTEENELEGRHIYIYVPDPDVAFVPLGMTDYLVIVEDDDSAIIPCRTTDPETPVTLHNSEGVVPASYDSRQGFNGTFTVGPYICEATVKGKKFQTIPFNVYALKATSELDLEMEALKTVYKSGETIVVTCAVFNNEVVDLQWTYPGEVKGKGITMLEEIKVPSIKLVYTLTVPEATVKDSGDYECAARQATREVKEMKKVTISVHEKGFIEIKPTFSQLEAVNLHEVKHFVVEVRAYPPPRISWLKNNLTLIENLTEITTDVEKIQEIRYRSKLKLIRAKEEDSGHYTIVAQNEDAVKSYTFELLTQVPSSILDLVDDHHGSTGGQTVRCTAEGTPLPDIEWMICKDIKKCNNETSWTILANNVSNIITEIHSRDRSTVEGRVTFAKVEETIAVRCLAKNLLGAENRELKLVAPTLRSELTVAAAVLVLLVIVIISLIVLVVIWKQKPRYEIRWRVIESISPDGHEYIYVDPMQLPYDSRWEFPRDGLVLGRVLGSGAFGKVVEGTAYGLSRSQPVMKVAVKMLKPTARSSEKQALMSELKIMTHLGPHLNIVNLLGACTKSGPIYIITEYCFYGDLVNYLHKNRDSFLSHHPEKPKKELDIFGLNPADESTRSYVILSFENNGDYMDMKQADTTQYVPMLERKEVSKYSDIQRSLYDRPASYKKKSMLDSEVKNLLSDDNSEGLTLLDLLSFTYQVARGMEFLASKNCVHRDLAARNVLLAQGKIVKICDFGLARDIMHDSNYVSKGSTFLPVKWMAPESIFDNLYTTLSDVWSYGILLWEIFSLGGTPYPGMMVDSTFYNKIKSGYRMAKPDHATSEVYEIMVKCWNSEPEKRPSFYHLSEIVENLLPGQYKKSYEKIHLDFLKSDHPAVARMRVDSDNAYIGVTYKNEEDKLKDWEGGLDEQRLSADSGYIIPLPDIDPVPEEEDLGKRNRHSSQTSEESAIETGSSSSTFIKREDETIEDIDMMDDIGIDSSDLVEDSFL
Sequence of Leukocyte tyrosine kinase receptor (Homo sapiens) (P29376 whole entry): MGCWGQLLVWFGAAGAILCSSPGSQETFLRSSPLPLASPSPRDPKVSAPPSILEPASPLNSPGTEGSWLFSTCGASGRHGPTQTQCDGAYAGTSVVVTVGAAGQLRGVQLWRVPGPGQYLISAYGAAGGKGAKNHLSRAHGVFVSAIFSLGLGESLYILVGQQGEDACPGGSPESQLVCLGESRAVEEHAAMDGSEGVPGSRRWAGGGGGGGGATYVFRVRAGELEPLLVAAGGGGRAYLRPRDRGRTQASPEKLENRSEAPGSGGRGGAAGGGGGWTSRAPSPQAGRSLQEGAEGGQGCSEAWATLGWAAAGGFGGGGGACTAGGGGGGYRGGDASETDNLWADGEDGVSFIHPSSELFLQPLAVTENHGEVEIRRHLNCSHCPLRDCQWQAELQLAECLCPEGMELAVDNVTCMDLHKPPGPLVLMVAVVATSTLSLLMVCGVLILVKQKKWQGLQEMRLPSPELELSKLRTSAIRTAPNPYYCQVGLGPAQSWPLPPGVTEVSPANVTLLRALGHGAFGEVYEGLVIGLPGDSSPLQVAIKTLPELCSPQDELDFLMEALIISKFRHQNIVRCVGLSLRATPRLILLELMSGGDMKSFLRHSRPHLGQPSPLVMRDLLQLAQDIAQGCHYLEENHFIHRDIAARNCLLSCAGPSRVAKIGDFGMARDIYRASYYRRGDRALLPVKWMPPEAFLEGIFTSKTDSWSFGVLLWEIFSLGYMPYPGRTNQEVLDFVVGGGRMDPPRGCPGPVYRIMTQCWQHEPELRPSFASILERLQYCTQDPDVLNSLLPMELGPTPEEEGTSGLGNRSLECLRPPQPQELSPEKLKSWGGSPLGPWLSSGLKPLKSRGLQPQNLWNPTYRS
Sequence of Platelet-derived growth factor receptor beta (Homo sapiens) (P09619 whole entry): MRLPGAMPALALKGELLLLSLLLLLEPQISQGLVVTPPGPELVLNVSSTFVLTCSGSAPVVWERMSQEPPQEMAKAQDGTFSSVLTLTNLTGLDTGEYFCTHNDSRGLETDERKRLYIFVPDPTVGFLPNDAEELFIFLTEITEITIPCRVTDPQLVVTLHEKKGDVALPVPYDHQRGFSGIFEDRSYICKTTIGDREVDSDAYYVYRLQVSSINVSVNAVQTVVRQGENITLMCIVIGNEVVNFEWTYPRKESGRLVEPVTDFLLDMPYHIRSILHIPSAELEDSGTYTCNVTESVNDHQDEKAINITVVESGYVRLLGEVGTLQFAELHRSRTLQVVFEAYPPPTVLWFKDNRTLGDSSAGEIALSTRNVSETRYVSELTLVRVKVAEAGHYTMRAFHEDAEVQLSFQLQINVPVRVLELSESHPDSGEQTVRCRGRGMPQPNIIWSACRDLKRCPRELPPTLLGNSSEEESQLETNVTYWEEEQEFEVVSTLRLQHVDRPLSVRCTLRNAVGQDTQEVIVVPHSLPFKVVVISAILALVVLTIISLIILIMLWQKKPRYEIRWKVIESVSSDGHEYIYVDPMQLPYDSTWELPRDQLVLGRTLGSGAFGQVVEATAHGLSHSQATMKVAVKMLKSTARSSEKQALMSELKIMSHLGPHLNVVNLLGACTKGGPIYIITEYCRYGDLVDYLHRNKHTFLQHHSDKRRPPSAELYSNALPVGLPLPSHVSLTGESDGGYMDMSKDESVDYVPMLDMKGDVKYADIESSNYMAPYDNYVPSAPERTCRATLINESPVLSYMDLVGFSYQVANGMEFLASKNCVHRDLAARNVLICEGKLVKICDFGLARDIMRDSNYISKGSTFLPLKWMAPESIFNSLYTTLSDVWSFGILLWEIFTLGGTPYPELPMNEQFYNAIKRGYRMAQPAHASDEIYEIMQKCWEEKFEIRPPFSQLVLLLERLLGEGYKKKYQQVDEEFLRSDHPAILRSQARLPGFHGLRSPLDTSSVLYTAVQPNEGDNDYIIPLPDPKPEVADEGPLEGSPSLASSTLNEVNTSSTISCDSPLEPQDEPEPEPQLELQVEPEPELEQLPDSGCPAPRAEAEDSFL
Sequence of Platelet-derived growth factor receptor alpha (Homo sapiens), P16234 [V561D] (P16234 whole entry V561D): as the sequence (P16234 whole entry) above, with V561D counted along it
Sequence of Tyrosine-protein kinase Lyn (Homo sapiens) (P07948 2-512 limits assumed): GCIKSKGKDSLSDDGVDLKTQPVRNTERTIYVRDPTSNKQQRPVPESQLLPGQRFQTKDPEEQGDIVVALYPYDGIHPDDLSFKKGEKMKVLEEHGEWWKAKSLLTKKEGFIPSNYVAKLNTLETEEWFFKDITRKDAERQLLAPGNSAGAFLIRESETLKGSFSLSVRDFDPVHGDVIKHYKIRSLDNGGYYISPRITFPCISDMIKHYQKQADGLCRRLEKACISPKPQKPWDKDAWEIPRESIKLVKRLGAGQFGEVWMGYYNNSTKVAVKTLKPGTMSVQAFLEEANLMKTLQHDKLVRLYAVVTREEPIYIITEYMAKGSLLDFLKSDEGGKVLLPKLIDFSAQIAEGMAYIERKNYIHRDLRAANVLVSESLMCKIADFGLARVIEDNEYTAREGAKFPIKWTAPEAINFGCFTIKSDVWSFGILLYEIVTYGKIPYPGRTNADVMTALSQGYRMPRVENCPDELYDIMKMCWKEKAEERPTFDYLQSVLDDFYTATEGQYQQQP

As to `O=C1Nc2ccc(-c3cccnc3)cc2C1=Cc1cc(Br)c(O)c(Br)c1`, the inhibition in assay [1] was 23%; in assay [2] it was 2.95%; in assay [3], 11.1%; in assay [4], 1.54%; in [5], 9.06%; in assay [6], 1.25%. Also, the inhibition in [7] stood at 2.23%; in [8], 2.89%; in assay [9], 5.75%; in assay [10] it was 3.42%; in assay [11], 5.67%; in [12] it was 10.2%. In addition, the inhibition in [13] was determined as 20.2%; in assay [14], 4.65%; in assay [15], 12.5%; in [16], 5.16%; in [17], 5.71%; in assay [18] it was 5.57%. For the same molecule, the figures for the inhibition in assay [19] and in assay [20] were 23.6% and 1.45%, respectively.
Take `Cc1ccc2c(c1)/C(=N/Nc1ccc(S(N)(=O)=O)cc1)C(=O)N2`: the inhibition was 1% in [1]; 0.12% in assay [2]; 4.93% in [3]; 0.75% in assay [4]; 4.77% in assay [5]; -1.4% in assay [6]. Moreover, the inhibition in [7] came to 1.27%; in [8], 1.07%; in assay [9], 4.08%; in assay [10], 2.69%; in assay [11], 16.2%; in assay [12], 12.2%. Moreover, the inhibition in [13] stood at 37.7%; in assay [14], 2.85%; in assay [15], 13.1%; in assay [16], 11.5%; in assay [17], 70.2%; in assay [18], 21.8%. The inhibition in assay [19] was found to be 52.3%; in assay [20] it was 8.12%.
`C[C@@H](Oc1cc(-n2cnc3ccc(OCC4CCN(C)CC4)cc32)sc1C(N)=O)c1ccccc1C(F)(F)F`: the inhibition in [1] was 3.18%; in assay [2], 1.14%; in assay [3] it was 18.9%; in assay [4] it was 1.52%; in [5], 16.5%; in assay [6], -0.95%. The inhibition in assay [7] was 6.99%; in assay [8] it was 2.85%; in [9], 9.84%; in assay [10], 41.3%; in [11], 76%; in [12] it was 25.1%. For the same molecule, the inhibition in assay [13] turned out to be 69.4%; in assay [14], 18.1%; in [15], 65.6%; in assay [16] it was 4.88%; in assay [17] it was 46%; in [18], 17.7%. The inhibition turned out to be 66.2% in [19] and 56.3% in assay [20].
Regarding `O=C(Nc1ccc(Oc2ccc3[nH]c(NC(=O)c4ccco4)nc3c2)cc1)Nc1cc(C(F)(F)F)ccc1F`, the inhibition in assay [1] stood at 5.81%; in assay [2] it was 14%; in assay [3], 65.7%; in assay [4], 9.31%; in assay [5], 60.5%; in assay [6], 0.43%. The inhibition in assay [7] stood at 14.1%; in assay [8], 3.13%; in assay [9], 42.9%; in assay [10] it was 49.9%; in assay [11], 83.5%; in assay [12], 68%. In addition, the inhibition in assay [13] was 85%; in [14], 4.64%; in assay [15], 31%; in [16], 43.8%; in assay [17], 95.8%; in [18], 73.2%. Besides, the inhibition in assay [19] was determined as 95.4%; in [20], 12.1%.
For `Cc1nc(-c2ccccc2)n2nc(NCCCN3CCOCC3)ncc12`, the inhibition is 2.41% in [1]; 2.4% in assay [2]; 2.59% in [3]; 2.14% in assay [4]; 2.72% in assay [5]; 4.66% in assay [6]. In addition, the inhibition in assay [7] is 5.5%; in assay [8] it was 2.77%; in [9], 0.32%; in assay [10], 1.84%; in [11], 5.56%; in assay [12], 3.35%. Also, the inhibition was found to be 9.81% in [13]; 0.64% in [14]; 6.14% in assay [15]; 3% in assay [16]; 5.5% in assay [17]; 2.27% in [18]. Also, the inhibition in [19] was determined as 3.3%; in assay [20], 1.99%.
Take `COc1cccc(-n2ncc3c(N/N=C/c4ccc(S(C)(=O)=O)cc4)ncnc32)c1`: the inhibition was determined as 2.05% in assay [1]; 54.1% in assay [2]; 76.5% in assay [3]; 48.1% in assay [4]; 73.3% in assay [5]; 6.96% in assay [6]. The inhibition in assay [7] worked out at 28.3%; in assay [8], 14.5%; in assay [9], 47.6%; in assay [10], 12.1%; in assay [11], 23.3%; in assay [12], 43.7%. The inhibition in assay [13] came to 77.8%; in assay [14], 51.8%; in assay [15], 89%; in [16] it was 21%; in assay [17], 80.5%; in assay [18], 44.1%. For the same molecule, the inhibition in assay [19] was 86.2%; in assay [20], 52.4%.
